Screening results from PubChem.
PKM2 inhibitor – qHTS Assay for Inhibitors of Human Muscle isoform 2 Pyruvate Kinase; Pyruvate kinase PKM (Homo sapiens), P14618; purified PKM2, ATP generation, Kinase-Glo luminescence; Potency, µM (titrated, usually from 57.5 µM), for the others: at the highest dose activity change, negative = inhibition, most hits filed as inhibitors; 0.058% of 260,000 active; active means well fitted inhibition curve with a large enough effect; further: nearly all actives have a fitted effect of over 60% in size
Target sequence (P14618 whole entry, looked up, canonical isoform): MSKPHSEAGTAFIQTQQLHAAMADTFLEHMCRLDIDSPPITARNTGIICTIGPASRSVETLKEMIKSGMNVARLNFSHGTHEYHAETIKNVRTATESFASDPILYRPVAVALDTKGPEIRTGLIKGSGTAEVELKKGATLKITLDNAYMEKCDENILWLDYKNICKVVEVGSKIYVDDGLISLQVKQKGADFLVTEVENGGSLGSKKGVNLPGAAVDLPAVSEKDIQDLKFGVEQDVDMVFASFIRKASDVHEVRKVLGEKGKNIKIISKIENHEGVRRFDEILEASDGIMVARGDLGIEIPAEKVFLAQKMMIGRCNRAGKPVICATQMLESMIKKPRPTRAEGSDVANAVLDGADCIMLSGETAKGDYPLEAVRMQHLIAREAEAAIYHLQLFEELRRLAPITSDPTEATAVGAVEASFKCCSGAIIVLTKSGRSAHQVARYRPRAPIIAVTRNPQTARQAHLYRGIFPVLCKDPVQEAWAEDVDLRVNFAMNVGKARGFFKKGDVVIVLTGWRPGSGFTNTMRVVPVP
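Coupled luciferase luminescence (Kinase-Glo) detects ATP generated from 0.1 mM ADP and 0.5 mM PEP in imidazole buffer pH 7.2 with KCl, MgCl2; 1 h at room temperature. Enzyme at intermediate activity; normalized to uninhibited and no-enzyme controls.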
An asterisk follows results filed as active; [ ] = another dose, or the depositor's remark. Shown is part of a subset that was picked to be rich in hits. Potency means the concentration at half of the fitted maximal effect.

SMILES	PKM2 inhibitor
COc1ccc(S(=O)(=O)N(C(C)=O)c2ccc(OC(C)=O)c3ccccc23)cc1[N+](=O)[O-]	38%
CS(=O)(=O)c1sc(C#N)c2c1C(=O)CC(c1ccccc1)C2 (stereo not given)	35%
Cc1ccc(-c2cc(C(=O)Nc3ccccc3C)c3ccccc3n2)o1	43%
Cc1cc(-c2nn(-c3ccccc3F)cc2CNCCc2cnc[nH]2)c(C)s1	50%
C(=N\Nc1nc2ccccc2[nH]1)/c1ccccn1	14µM*
Brc1ccc(-c2nc(-c3ccccn3)no2)o1	18µM*
c1coc(-c2nc3ccccc3nc2-c2ccco2)c1	30%
CCN1/C(=C/c2ccc3cc(C)ccc3[n+]2CC)Sc2ccccc21	4.5µM*
O=C(CSc1nc2ncccc2[nH]1)NCCc1ccccc1	58%
Cc1ccc(N2C(=O)c3ccccc3C2O)nc1 (stereo not given)	11µM*
COc1ccc(NC(=O)c2cc(-c3ccc(C)o3)nc3ccccc23)cc1OC	39%
Cc1ccc2c(c1)C(N1CCCC1=O)CC(c1ccco1)N2 (stereo not given)	14µM*
Cc1ccc(CSC2=Nc3sccc3C3=NC(=O)CN23)cc1	43%
N/C(=N/OC(=O)c1ccccc1F)c1nonc1N	16µM*
C/C=C\C=C\C(=O)N1CC2(CC(c3cccc(NC(=O)CC)c3)=NO2)C[C@H]1C(N)=O (stereo not given in full)	76%
O=C(Nc1cccc(S(=O)(=O)N2CCOCC2)c1)c1cnccn1	41%
CSCCC(NC(=O)c1ccccc1Br)C(=O)Nc1ccc(C)cc1 (stereo not given)	-12%
COC(=O)Cn1c(=O)c2c(nc3n2CC(C)CN3c2ccc(C)c(C)c2)n(C)c1=O (stereo not given)	132%
COc1ccc(-c2ccc(Nc3ccc(C(=O)N4CCOCC4)cc3)nn2)cc1OC	5%
c1ccc(C2=NNC(=NC3CC3)SC2)cc1	14µM*
O=S(=O)(c1ccccc1)C1(C2CC(c3ccccc3)=NO2)CC(O)C1 (stereo not given)	0%
Cc1cc(NC(=O)CSc2nc(N)c(NC(=O)c3ccco3)c(=O)[nH]2)no1	77%
COc1ccccc1-c1nc(-c2ccccn2)no1	7.9µM*
Cc1cc(C)nc(SCc2cc(=O)c(OC(=O)c3ccc(S(=O)(=O)N4CCCC4)cc3)co2)n1	47%
O=C1c2cccnc2C(Nc2ccccc2Br)N1Cc1ccco1 (stereo not given)	31%
SMILES	PKM2 inhibitor
COc1ccc(S(=O)(=O)N2CCN(c3nc4ccccc4nc3-n3nc(C)cc3C)CC2)cc1	53%
COc1ccc2nc(S(=O)Cc3ncc(C)c(OC)c3C)[nH]c2c1 (stereo not given)	58%
Cc1c(F)cccc1NS(=O)(=O)c1ccc2c(c1)c(=O)n(C)c(=O)n2C	88%
CN(C)/C=C(\C(=O)c1ccc(F)cc1F)c1nnnn1-c1ccccc1	68%
Cc1ccc(-c2nc3ccccc3n2C)o1	13µM*
CCOC(=O)Cn1c(=O)oc2cc(S(=O)(=O)Nc3ccc(F)cc3)ccc21	32%
Cn1c(=O)n(C)c2cc(S(=O)(=O)Nc3cc(Cl)ccc3O)ccc21	92%
CCCCCC1CCC(C(=O)N2CCOCC2)CC1 (stereo not given)	44%
N#Cc1ccccc1Cn1cc(/C=C/[N+](=O)[O-])c2ccccc21	39%
O=C1/C(=C/c2ccc(Cl)cc2)NC(=S)N1Cc1cccnc1	40%
COc1ccccc1/C=C1\SC(=S)N(CCC(=O)Nc2cccc(O)c2)C1=O	37%
COc1ccccc1S(=O)(=O)N1CCN(S(=O)(=O)c2ccccc2C#N)CC1	87%
O=C(CSc1nc2ccc(Cl)cc2[nH]1)N1CCN(C(=O)c2ccco2)CC1	36%
C/C(=N\NC(=O)c1cccc(N/N=C(\C)c2cc(O)ccc2O)c1)c1cc(O)ccc1O	49%
COc1ccc(-c2csc(NC(=O)c3cccs3)c2C(=O)O)cc1OC	22µM*
NC(=O)c1ccccc1N/C=C/C(=O)c1ccccc1	11µM*
COc1ccccc1C(=O)Nc1nc2ccccc2[nH]1	16µM*
CCOC(=O)c1c(N2C(=O)CC(Sc3ccccc3C(=O)O)C2=O)sc2c1CCCC2 (stereo not given)	61%
COc1cc(CN2CCNC(=O)C2CC(=O)N2CCCO2)cc(OC)c1 (stereo not given)	70%
O=C(OCn1nnc2ccccc2c1=O)C1CCN(S(=O)(=O)c2cccs2)CC1	35%
CCOC(=O)c1c(-c2ccccc2)csc1NC(=O)CSc1nnc(C)s1	60%
Cc1cccc(C)c1NC(=O)NC1(C(=O)NCCCN2CCOCC2)CCCCC1	53%
O=C1N(CCCl)c2ccc(Br)cc2C12OCCO2	56%
c1ccc2nc(-c3nc4ccccc4o3)ccc2c1	18µM*
Cc1ccc(N=Cc2c(C)[nH]n(-c3nc4ccccc4[nH]3)c2=O)cc1	10µM*
SMILES	PKM2 inhibitor
Cc1cccc2c1c1ccc3c(c1n2C)C(=O)C=CC3=O	30%
COc1ccc(S(=O)(=O)N(C)c2ccc(C(=O)NCc3ccco3)cc2)cc1	60%
O=C(Nc1ccccc1C(=O)N/N=C/c1ccncc1)c1ccccc1	14µM*
O=C(N/N=C/c1ccncc1)c1cc([N+](=O)[O-])cc([N+](=O)[O-])c1O	31%
COc1ccc(-c2nc3ccccc3[nH]2)cc1	13µM*
Clc1nccnc1N/N=C/c1ccc(Br)cc1	14µM*
CCNc1nc(SCC(=O)Nc2ccc(Cl)c(Cl)c2)nc(N2CCOCC2)n1	56%
Cc1cc(N(CCO)CCO)ccc1C(c1ccc(N(CCO)CCO)cc1C)c1ccccc1Cl	32%
CCOC(Cn1ccc(=O)[nH]c1=O)OCC	-7%
CC1CCN(CC(=O)Nc2ccc(S(=O)(=O)NC3CC3)cc2)CC1	36%
CN(C1CCCCC1)S(=O)(=O)c1ccc(-c2ccccn2)s1	48%
CC1(C)NC(=O)N(CC(=O)Nc2cc(S(=O)(=O)N3CCOCC3)ccc2N2CCOCC2)C1=O	37%
O=C(CCC(=O)N1CCOc2ccc(Cl)cc21)NCCN1CCOCC1	31%
COc1cc(/C=C/C(=O)CC(=O)/C=C/c2ccc(O)c(OC)c2)ccc1O	30%
CC1=C(C#N)C(=O)N(C2CCS(=O)(=O)C2)C(=O)/C1=C\c1ccc(C)o1 (stereo not given)	49%
N#CCc1nn2c3c(cnc2c1C#N)C(=O)CCC3	54%
O=C(c1ccc2c3n(nc2c1)-c1ccccc1CO3)N1CCOCC1	14µM*
O=C(COc1ccc(S(=O)(=O)N2CCc3ccccc32)cc1Cl)NCc1ccccn1	98%
O=C(CNC(=O)c1ccc2ccccc2c1)OCC(=O)N1CCN(S(=O)(=O)c2ccc3ccccc3c2)CC1	33%
Cc1cccc(N2CCN(C(=O)c3c(Cl)cnn3C)CC2)c1C	36%
CCS(=O)(=O)N1Cc2ccccc2CC1C(=O)Nc1nc2ccccc2[nH]1 (stereo not given)	36%
Cc1nnc2sc(SCC(=O)Nc3nccs3)nn2c1=O	62%
Cc1ccc(CCC(=O)Nc2nccs2)o1	90%
Cc1ccc(C(=O)N/C(=C\c2cn(S(=O)(=O)N(C)C)c3ccccc23)C(=O)NCCN2CCOCC2)cc1	56%
CCn1c(CCc2ccccc2)nc2ccccc21	31%
SMILES	PKM2 inhibitor
Cn1cccc1/C=N/N1CCN(Cc2cccc3ccccc23)CC1	47%
COc1ccc(CNC(=O)C2=CCN(S(=O)(=O)c3ccc(C)cc3)CC2)cc1	95%
O=C(NC1CC1)C1=C[C@@H](c2csc3ccccc23)C[C@@H](OCc2ccc(CO)cc2)O1	60%
Cn1c(Cl)cnc1C1CC(=O)c2cc(Cl)ccc2O1 (stereo not given)	32%
CCOc1ccc(N2C(=O)CC(Sc3ccccc3C(=O)O)C2=O)c([N+](=O)[O-])c1 (stereo not given)	60%
Cc1ccc(-c2nc3c(c(=O)[nH]c(=O)n3Cc3ccccc3)n2C)o1	48%
C#CC(C)(C)NC(=O)c1ccc(-c2ccccc2F)cc1	1%
